Compound activity from PubChem BioAssay.
SMARCA2 activ: SMARCA2 (BRM) function activators, primary screen, cell-based, luminescence, high throughput; MG213 cells, MMTV-luciferase reporter, dexamethasone, overnight; activation, % at 9.1 µM; hit rate 1% among 370,000; in the data active means activation above about 7.8%;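 further: 0% = vehicle wells and 100% = reference activator wells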
DAX1 inh-1: DAX1 (NR0B1) inhibitors on StAR promoter, primary screen, cell-based, luminescence, SF-1 (NR5A1), full-length DAX-1; inhibition, % at 6.8 µM; AID 652010, 2013; HEK293T StAR-luciferase reporter, SF-1/DAX-1 repression relief; hit rate 1.1% among 370,000;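 active means inhibition above the mean over all tested compounds plus 3 SD, cut at about 3.6% in these data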;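 further: 0% = DAX-1 cells with DMSO and 100% = cells lacking DAX-1 with DMSO; higher inhibition means more luminescence from relief of DAX-1 repression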
hgDAF12 agonist: H. glycines DAF-12 receptor agonists, primary screen, cell-based, luminescence, HEK293, GAL4 fusion, UAS-luciferase. HEK293 GAL4-hgDAF12 UAS-luciferase reporter, agonist luminescence; normalized to butyrate control. hit rate 1.8% among 370,000. activation, % at 6.8 µM;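 active means activation above a cutoff set at the mean of all screened compounds plus 3 SD, cut at about 10% in these data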;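 further: 0% = DMSO wells and 100% = sodium butyrate wells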
hcDAF-12 act: H. contortus DAF-12 nuclear receptor activators, primary screen, cell-based, luminescence, HEK293, lit1-tk-luc reporter; activation, % at 6.8 µM; hit rate 1.4% among 370,000; AID 652067, 2013; HEK293 hcDAF-12 lit1-tk-luc reporter; 0% DMSO, 100% Δ7-dafachronic acid;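 active means activation above the mean of all tested compounds plus 3 SD, cut at about 5.5% in these data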;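 further: 100% = response to 3 µM Δ7-dafachronic acid high control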
DAX1 inh-2: DAX1 (NR0B1) inhibitors, primary screen, cell-based, HEK293, Gal4-DAX1, luciferase luminescence; inhibition, % at 6.75 µM; AID 504766, 2011; hit rate 0.99% among 340,000; HEK293 Gal4-DAX1 luciferase reporter; Nuclear receptor subfamily 0 group B member 1 (Homo sapiens), P51843;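 active means inhibition above the mean over all tested compounds plus 3 SD, cut at about 4.2% in these data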;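 further: 0% = DAX1-transfected cells with DMSO and 100% = empty-vector control cells with DMSO; inhibition shows as a rise in luminescence from relieved DAX1 repression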
Target sequence (P51843 207-470 limits assumed): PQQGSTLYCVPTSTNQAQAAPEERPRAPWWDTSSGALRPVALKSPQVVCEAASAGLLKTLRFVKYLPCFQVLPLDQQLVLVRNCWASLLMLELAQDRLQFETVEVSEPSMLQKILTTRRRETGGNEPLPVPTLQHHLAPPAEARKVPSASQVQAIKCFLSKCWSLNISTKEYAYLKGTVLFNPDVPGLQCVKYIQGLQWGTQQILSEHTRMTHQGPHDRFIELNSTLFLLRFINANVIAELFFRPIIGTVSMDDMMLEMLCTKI
ssDAF-12 act: S. stercoralis DAF-12 nuclear receptor activators, primary screen, cell-based, luminescence, HEK293, GRIP1 co-expression, lit1-tk-luc; activation, % at 6.8 µM; hit rate 1% among 370,000; HEK293 ssDAF-12/GRIP1 lit1-tk-luc reporter; % of 3 µM dafachronic acid response; Nuclear hormone receptor DAF-12 (Strongyloides stercoralis);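 active means activation above the mean over all tested compounds plus 3 SD, cut at about 0.9% in these data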;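 further: 0% = DMSO-only wells and 100% = 3 µM delta7-dafachronic acid wells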
* marks the source's active call; other numbers are inactive results. Compounds with a hit are over-represented: about 4.8% of the library has one in this group of screens.

What do the screens show for `C=CCn1c(=O)c2ccccc2n2c(SCc3nc4ccccc4s3)nnc12`?
SMARCA2 activ: 3; DAX1 inh-1: 1; hgDAF12 agonist: 7; hcDAF-12 act: 5; DAX1 inh-2: 0; ssDAF-12 act: 1.2*

What do the screens show for `O=C(Cc1c[nH]c2ccccc12)OCC(=O)c1ccccc1`?
SMARCA2 activ: -1; DAX1 inh-1: 0; hgDAF12 agonist: 3; hcDAF-12 act: 3; DAX1 inh-2: 1; ssDAF-12 act: 1.2*

How did Cc1ccccc1N1C(=O)CC2(CCCC2)CC1=O do in these assays?
SMARCA2 activ: -3; DAX1 inh-1: 1; hgDAF12 agonist: 0; hcDAF-12 act: 0; DAX1 inh-2: 0; ssDAF-12 act: 1.1*

What do the screens show for `Cc1ccc(C)c(NC(=O)C(=O)NCCCN2CCOCC2)c1`?
SMARCA2 activ: 0; DAX1 inh-1: 0; hgDAF12 agonist: 11*; hcDAF-12 act: -1; DAX1 inh-2: 1; ssDAF-12 act: -1

How did COC(=O)C[C@@H]1C[C@H]2c3cc(NC(=O)CC4CC4)ccc3O[C@H]2[C@@H](CO)O1 do in these assays?
SMARCA2 activ: -5; DAX1 inh-1: 1; hgDAF12 agonist: -1; hcDAF-12 act: -1; DAX1 inh-2: 2; ssDAF-12 act: -1

What do the screens show for `O=C(NCCc1c[nH]c2ccccc12)c1cnc2n(c1=O)CCS2`?
SMARCA2 activ: -7; DAX1 inh-1: 1; hgDAF12 agonist: 0; hcDAF-12 act: 2; DAX1 inh-2: 0; ssDAF-12 act: 1

How did NS(=O)(=O)c1ccc(NCC2COc3ccccc3O2)c([N+](=O)[O-])c1 (stereo not drawn) do in these assays?
SMARCA2 activ: -1; DAX1 inh-1: 0; hgDAF12 agonist: 11*; hcDAF-12 act: 4; DAX1 inh-2: 0; ssDAF-12 act: 0

Results for O=C(Cc1ccccc1[N+](=O)[O-])NC1CCN(Cc2ccccc2)CC1 ?
SMARCA2 activ: -2; DAX1 inh-1: 0; hgDAF12 agonist: 2; hcDAF-12 act: 3; DAX1 inh-2: 0; ssDAF-12 act: 1.5*

How did CC(CN1CCCCC1)OC(=O)C(C)(c1ccccc1)c1ccccc1 (stereo not drawn) do in these assays?
SMARCA2 activ: -1; DAX1 inh-1: 0; hgDAF12 agonist: 2; hcDAF-12 act: -1; DAX1 inh-2: 2; ssDAF-12 act: -1

How did COC(=O)c1sccc1NC(=O)c1cc(-c2ccc(C)cc2)nc2ccccc12 do in these assays?
SMARCA2 activ: 2; DAX1 inh-1: 1; hgDAF12 agonist: 0; hcDAF-12 act: 0; DAX1 inh-2: 0; ssDAF-12 act: 1.1*

How did CCOc1ccc2oc(C(=O)Nc3ccc(N4CCOCC4)cc3)c(C)c2c1 do in these assays?
SMARCA2 activ: -5; DAX1 inh-1: -1; hgDAF12 agonist: -1; hcDAF-12 act: -3; DAX1 inh-2: -2; ssDAF-12 act: -1

How did Cc1cccc(OCC(=O)O/N=C(\N)c2ccncc2)c1 do in these assays?
SMARCA2 activ: -1; DAX1 inh-1: 0; hgDAF12 agonist: 2; hcDAF-12 act: -1; DAX1 inh-2: -1; ssDAF-12 act: -1

Results for Cc1cccc(NC(=O)c2cccc([N+](=O)[O-])c2O)c1C ?
SMARCA2 activ: 6; DAX1 inh-1: 4.1*; hgDAF12 agonist: 13*; hcDAF-12 act: 3; DAX1 inh-2: 3; ssDAF-12 act: 0

Results for O=C(O)c1cc2c(ccc3ccccc32)o1 ?
SMARCA2 activ: -1; DAX1 inh-1: 0; hgDAF12 agonist: 4; hcDAF-12 act: 1; DAX1 inh-2: -1; ssDAF-12 act: -1

Results for CCOc1ccc(Nc2nc(N)c([N+](=O)[O-])c(N3CCOCC3)n2)cc1 ?
SMARCA2 activ: 1; DAX1 inh-1: -1; hgDAF12 agonist: 1; hcDAF-12 act: -2; DAX1 inh-2: -1; ssDAF-12 act: -1
